The campaign covered roughly 320,000 compounds. About 22,000 (6.9%) were called active. Not shown: some 27% with an inconclusive outcome. For the sample, actives were picked, then their nearest neighbours and some compounds at random. Values without a mark were called inactive. Calls come from the whole dose curve; as a rule, active = well fitted inhibition curve with a large enough effect; inconclusive = small, poorly fitted or top-dose-only effect, or another doubt; inactive = no such curve, though single readings can be large or run the other way.
% is set by controls: 0 for no effect and ±100 for the full control effect; potency is the fitted concentration of half-maximal effect.

The experiment is described as follows: Primary qHTS for delayed death inhibitors of the malarial parasite plastid, 96 hour incubation. To be noted: P. falciparum luciferase reporter growth; series mostly up to 28.7 µM; activity change, negative = inhibition: at the top concentration. The text has this:
The goal of this screen is to discover new antimalarial compounds that act by inhibiting the development of the apicoplast in the malarial parasite Plasmodium falciparum. The biochemical processes that make this organelle essential for erythrocytic stage parasites are not well understood. However, antibiotics such as azithromycin and tetracycline, which target the apicoplast translational machinery, have a potent antimalarial effect.
We have developed a cell-based assay that measures parasite growth based on the expression of an integrated copy of a firefly luciferase reporter. To detect small molecules that cause this "delayed death" phenotype, erythrocytes infected with the luciferase-expressing parasites were incubated with compounds for either one or two generations, corresponding to 48 and 96 hours, respectively. Compounds that inhibit parasite growth in the second generation, but not the first, should be enriched in antimalarials that target the apicoplast. Growth inhibition is detected by a decrease in luciferase activity.
Assay Provider: David Fidock and Eric Ekland, Columbia University
Keywords: NIH Roadmap, MLPCN, MLI, MLSMR, qHTS, NCGC, qHTS, malaria, luciferase, viability
Four microliters of infected erythrocytes (2% hematocrit, 0.05% parasitemia final concentration) in culture medium were dispensed and the plates incubated for 96 hours at 37 C in 5% CO2. Two microliters of luciferase detection reagent was added and luminescence was detected by a ViewLux (PerkinElmer) reader.
With `Cc1cccc(C(=O)OC(C)C(=O)NC2CCCc3ccccc32)c1O` (configuration not stated), the “activity change, negative = inhibition” value is 92.5%.

Regarding `Cc1oc(-c2cccc(Cl)c2)[n+]([O-])c1C`, the Potency is 5.22 µM (active).

For the compound `CC(=O)Nc1cccc(C(=O)Nc2nc(C)cs2)c1`, the “activity change, negative = inhibition” value is 56.8%. Consider `COc1ccc(CCn2c(=N)c(C(=O)NCc3ccco3)cc3c(=O)n4cccc(C)c4nc32)cc1`, for which the Potency was 0.586 µM (active).

Regarding `Cc1cc(C)cc(NC(=S)NCCCN2CCOCC2)c1`, the “activity change, negative = inhibition” value is 2.48%. The same measure, in the same setting: the same measure for `O=C(CSc1nnc(-c2ccccc2)o1)N1CCOCC1`: 16.5%; for `COc1ccc(C(=O)NC(=S)NC2CCCCC2)cc1`: -0.349%; for `O=C(/C=C/c1ccco1)NC(=S)N1CCCCC1`: 16%. On the same count and under the same terms, as for `N#Cc1ccc(OCC(=O)NC(=O)NC2CCS(=O)(=O)C2)cc1` (configuration not stated), the figure is 2.04%; as for `Cc1cc(=O)n2[nH]c(-c3cccc(Cl)c3)cc2n1`, -30.1%. Turning to `Cn1cc(/C=C/C(=O)N2CCCC(C(=O)c3ccc(C(F)(F)F)cc3)C2)cn1` (configuration not stated), the Potency is 10.4 µM (active). For the compound `Cc1cc(C)c(CN2CCN(C(=O)Cn3ccc(NC(=O)OCc4ccccc4)nc3=O)CC2)c(C)c1`, the “activity change, negative = inhibition” value is -25.9%. On the same count and under the same terms, the same measure for `NC(=O)N/N=C\c1cccs1`: -2.84%; for `N#CC1(NC(=O)COC(=O)Cc2n[nH]c(=O)c3ccccc23)CCCCC1`: 24.1%. Same read-out and setting: as for `CC(=O)Nc1ccc(/C=N/Nc2ccc(C(=O)c3c(C)cc4ccccn34)cc2[N+](=O)[O-])cc1`, the figure is 92.7%. Still for that read-out and setting: as for `COc1cc(NC(=O)CCNC(=O)Cn2ccc3ccccc3c2=O)cc(OC)c1OC`, the figure is -20.8%; as for `CC(C)(C)OC(=O)NC(Cc1ccccc1)C(=O)NC(CSC1CCCCO1)C(=O)NN` (configuration not stated), -13.4%. Regarding `c1ccc(COc2nsnc2N2CCOCC2)cc1`, the “activity change, negative = inhibition” value is 2.16%.

Take `O=C(CN(c1cccc(Cl)c1)S(=O)(=O)c1ccccc1)NN=C1CCCC1`: the “activity change, negative = inhibition” value is -104%. Same read-out and setting: the same measure for `O=C(Cc1cccc2ccccc12)NCCC1=CCCCC1`: 0%. Turning to `COc1ccc([C@H]2CC(=O)C=C(c3ccc(OC(F)(F)F)cc3)C2)cc1OC`, the Potency was 11.7 µM (active). `CCOc1cc(CN2CCCC(CO)(Cc3ccc(F)cc3F)C2)ccc1OC` (configuration not stated): the “activity change, negative = inhibition” value is -25%.

With `CC(=O)Nc1cccc(C(=O)OCC(=O)NCc2cc(C)c(O)c(C)c2)c1`, the “activity change, negative = inhibition” value is 96.7%. On the same count and under the same terms, the same measure for `Cc1ccccc1Cn1c2ccccc2c2cnn(CC(=O)NCc3ccco3)c(=O)c21`: -25.7%; for `Cc1c(CC(=O)NCCCCCC(=O)O)c(=O)oc2cc3occ(-c4ccccc4)c3cc12`: -27.6%; for `COc1ccc(NC(=O)CN(C)C(=O)Cc2coc3cc(C)c(C)cc23)cc1`: -1.57%. For `COc1ccc(-c2cc(=O)oc3cc(OC(C)C(=O)Nc4ccc(CN5CCOCC5)cc4)ccc23)cc1` (configuration not stated), the Potency is 9.28 µM (active). For the compound `CC1(c2ccc(Cl)cc2Cl)NC(=O)N(CC(=O)Nc2cccnc2Cl)C1=O` (configuration not stated), the “activity change, negative = inhibition” value was -14.1%.

`CC1=CC(C)(C)N(C(=O)CSc2nnc(-c3ccccc3)o2)c2ccc(C)cc21`: the Potency was 13.1 µM (active). As for `COC(=O)c1ccc(CSc2nncn2C)cc1`, the “activity change, negative = inhibition” value was 23%.

As for `Oc1ccc(N=Cc2c(O)ccc3ccccc23)cc1`, the Potency was 6.57 µM (active).

`COc1cc(C(=S)NC2CCCCC2)ccc1O`: the Potency was 4.15 µM (active). For `Cc1sc2ncn(CC(=O)NCCCC(=O)N(C)Cc3ccccc3)c(=O)c2c1C`, the “activity change, negative = inhibition” value was 8.23%. On the same count and under the same terms, the same measure for `O=C(/C=C(O)/C=C/c1ccc(O)cc1)/C=C/c1ccc(O)cc1`: 34.9%.

For `O=C(Nc1cc(S(=O)(=O)N2CCOCC2)ccc1OCC(F)(F)F)c1ccc(N2CCCC2=O)cc1`, the “activity change, negative = inhibition” value was -11%. Turning to `COc1ccc(C(=O)Nc2ccc(S(=O)(=O)Nc3onc(C)c3C)cc2)cc1OC`, the “activity change, negative = inhibition” value was -15.4%. On the same count and under the same terms, as for `O=C(CN(CC1CCCO1)C(=O)CNS(=O)(=O)c1ccc(F)cc1)NCc1ccco1` (configuration not stated), the figure is 19.6%. As to `CCOC(=O)c1c(NC(=S)NC(=O)/C=C/c2cccs2)sc(C)c1C`, the “activity change, negative = inhibition” value is 0%. In the case of `CCOC(=O)c1nc(C)n(-c2ccc(Cl)cc2Cl)n1`, the “activity change, negative = inhibition” value is -0.697%. The same measure, in the same setting: as for `CCOC(=O)c1ccc(NC(=O)CSc2ncccn2)cc1`, the figure is -0.551%; as for `O=C(NCc1ccccc1)C1CCN(C(=O)Cc2ccccc2)CC1`, -21.4%.

`COc1cc(NS(=O)(=O)c2ccc(NC(=S)NC(=O)c3ccccc3)cc2)nc(OC)n1`: the “activity change, negative = inhibition” value is -7.09%.

Consider `Cn1c(=O)c2c(-c3cccc(Br)c3)c(C#N)c(N)nc2n(C)c1=O`, for which the “activity change, negative = inhibition” value is 23.3%.

For `COc1ccc(N2CCN(C(=O)C3CCN(S(=O)(=O)c4ccc(C)cc4)CC3)CC2)cc1`, the “activity change, negative = inhibition” value is 6.26%. On the same count and under the same terms, the same measure for `COc1ccc(CCNC(=O)CN2C(=O)COc3ccc(S(=O)(=O)N4CCCC4)cc32)cc1OC`: 24%. Regarding `CSc1ncccc1C(=O)Nc1ccc(C)cn1`, the “activity change, negative = inhibition” value is 43.7%. For `N#Cc1nc(Cc2ccccc2)oc1NCCc1ccccc1`, the “activity change, negative = inhibition” value is 0.675%. On the same count and under the same terms, as for `CC(=O)c1ccc(N2CCN(C(=O)CCNC(=O)Cn3ccc4ccccc4c3=O)CC2)cc1`, the figure is 28%; as for `COc1cc(C(=O)N2CCN(C)CC2)cc(OC)c1OC`, 3.19%. Still for that read-out and setting: as for `Cc1c(CCC(=O)O)c(=O)oc2c(C)c(OCc3ccccc3Cl)ccc12`, the figure is 56.3%. For `COc1cc(SC)ccc1C(=O)NCCOc1ccccc1Cl`, the Potency was 0.738 µM (active). In the case of `Cc1cc(C(=O)COC(=O)c2cccs2)c(C)n1-c1c(C)n(C)n(-c2ccccc2)c1=O`, the “activity change, negative = inhibition” value was 17.1%.

These data come from PubChem BioAssay AID504834 (National Center for Advancing Translational Sciences (NCATS), 2011).
